# Test results from ChEMBL document CHEMBL1961873, “Compounds: GSK PKIS; Assays: Nanosyn kinase panel” (2012).
# Experiments:
# [1] = target: RAC-alpha serine/threonine-protein kinase (Homo sapiens) (UniProt P31749); details: at 0.1 µM
# [2] = target: RAC-alpha serine/threonine-protein kinase (Homo sapiens) (UniProt P31749); details: at 1 µM
# [3] = target: RAC-beta serine/threonine-protein kinase (Homo sapiens) (UniProt P31751); details: at 0.1 µM
# [4] = target: RAC-beta serine/threonine-protein kinase (Homo sapiens) (UniProt P31751); details: at 1 µM
# [5] = target: RAC-gamma serine/threonine-protein kinase (Homo sapiens) (UniProt Q9Y243); details: at 0.1 µM
# [6] = target: RAC-gamma serine/threonine-protein kinase (Homo sapiens) (UniProt Q9Y243); details: at 1 µM
# [7] = target: G protein-coupled receptor kinase 6 (Homo sapiens) (UniProt P43250); details: at 0.1 µM
# [8] = target: G protein-coupled receptor kinase 6 (Homo sapiens) (UniProt P43250); details: at 1 µM
# [9] = target: T1, Rhodopsin kinase GRK7 (Homo sapiens) (UniProt Q8WTQ7); details: at 0.1 µM
# T1 sequence (whole entry): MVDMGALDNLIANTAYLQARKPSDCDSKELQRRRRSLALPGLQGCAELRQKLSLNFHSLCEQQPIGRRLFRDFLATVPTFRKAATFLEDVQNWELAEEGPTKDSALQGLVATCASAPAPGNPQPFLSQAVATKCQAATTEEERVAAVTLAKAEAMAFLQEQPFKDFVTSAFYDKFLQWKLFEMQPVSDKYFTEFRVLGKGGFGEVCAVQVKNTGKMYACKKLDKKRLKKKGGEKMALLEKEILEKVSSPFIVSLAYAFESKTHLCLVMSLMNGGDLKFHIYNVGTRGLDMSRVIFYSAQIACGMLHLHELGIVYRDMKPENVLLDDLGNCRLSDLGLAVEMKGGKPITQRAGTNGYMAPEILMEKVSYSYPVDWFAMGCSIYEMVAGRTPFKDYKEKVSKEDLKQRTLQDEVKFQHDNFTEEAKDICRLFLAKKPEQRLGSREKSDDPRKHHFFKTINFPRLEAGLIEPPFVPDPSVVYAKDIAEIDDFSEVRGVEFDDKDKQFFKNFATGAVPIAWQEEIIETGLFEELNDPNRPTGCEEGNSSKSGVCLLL
# [10] = target: T1, Rhodopsin kinase GRK7 (Homo sapiens); details: at 1 µM
# [11] = target: Serine/threonine-protein kinase MRCK alpha (Homo sapiens) (UniProt Q5VT25); details: at 0.1 µM
# [12] = target: Serine/threonine-protein kinase MRCK alpha (Homo sapiens) (UniProt Q5VT25); details: at 1 µM
# [13] = target: Serine/threonine-protein kinase MRCK beta (Homo sapiens) (UniProt Q9Y5S2); details: at 0.1 µM
# [14] = target: Serine/threonine-protein kinase MRCK beta (Homo sapiens) (UniProt Q9Y5S2); details: at 1 µM
# [15] = target: Ribosomal protein S6 kinase alpha-5 (Homo sapiens) (UniProt O75582); details: at 0.1 µM
# [16] = target: Ribosomal protein S6 kinase alpha-5 (Homo sapiens) (UniProt O75582); details: at 1 µM
# [17] = target: Ribosomal protein S6 kinase alpha-4 (Homo sapiens) (UniProt O75676); details: at 0.1 µM
# [18] = target: Ribosomal protein S6 kinase alpha-4 (Homo sapiens) (UniProt O75676); details: at 1 µM
# [19] = target: Ribosomal protein S6 kinase beta-1 (Homo sapiens) (UniProt P23443); details: at 0.1 µM
# [20] = target: Ribosomal protein S6 kinase beta-1 (Homo sapiens) (UniProt P23443); details: at 1 µM
# Chain of Serine/threonine-protein kinase MRCK alpha (Homo sapiens) (Q5VT25 whole entry): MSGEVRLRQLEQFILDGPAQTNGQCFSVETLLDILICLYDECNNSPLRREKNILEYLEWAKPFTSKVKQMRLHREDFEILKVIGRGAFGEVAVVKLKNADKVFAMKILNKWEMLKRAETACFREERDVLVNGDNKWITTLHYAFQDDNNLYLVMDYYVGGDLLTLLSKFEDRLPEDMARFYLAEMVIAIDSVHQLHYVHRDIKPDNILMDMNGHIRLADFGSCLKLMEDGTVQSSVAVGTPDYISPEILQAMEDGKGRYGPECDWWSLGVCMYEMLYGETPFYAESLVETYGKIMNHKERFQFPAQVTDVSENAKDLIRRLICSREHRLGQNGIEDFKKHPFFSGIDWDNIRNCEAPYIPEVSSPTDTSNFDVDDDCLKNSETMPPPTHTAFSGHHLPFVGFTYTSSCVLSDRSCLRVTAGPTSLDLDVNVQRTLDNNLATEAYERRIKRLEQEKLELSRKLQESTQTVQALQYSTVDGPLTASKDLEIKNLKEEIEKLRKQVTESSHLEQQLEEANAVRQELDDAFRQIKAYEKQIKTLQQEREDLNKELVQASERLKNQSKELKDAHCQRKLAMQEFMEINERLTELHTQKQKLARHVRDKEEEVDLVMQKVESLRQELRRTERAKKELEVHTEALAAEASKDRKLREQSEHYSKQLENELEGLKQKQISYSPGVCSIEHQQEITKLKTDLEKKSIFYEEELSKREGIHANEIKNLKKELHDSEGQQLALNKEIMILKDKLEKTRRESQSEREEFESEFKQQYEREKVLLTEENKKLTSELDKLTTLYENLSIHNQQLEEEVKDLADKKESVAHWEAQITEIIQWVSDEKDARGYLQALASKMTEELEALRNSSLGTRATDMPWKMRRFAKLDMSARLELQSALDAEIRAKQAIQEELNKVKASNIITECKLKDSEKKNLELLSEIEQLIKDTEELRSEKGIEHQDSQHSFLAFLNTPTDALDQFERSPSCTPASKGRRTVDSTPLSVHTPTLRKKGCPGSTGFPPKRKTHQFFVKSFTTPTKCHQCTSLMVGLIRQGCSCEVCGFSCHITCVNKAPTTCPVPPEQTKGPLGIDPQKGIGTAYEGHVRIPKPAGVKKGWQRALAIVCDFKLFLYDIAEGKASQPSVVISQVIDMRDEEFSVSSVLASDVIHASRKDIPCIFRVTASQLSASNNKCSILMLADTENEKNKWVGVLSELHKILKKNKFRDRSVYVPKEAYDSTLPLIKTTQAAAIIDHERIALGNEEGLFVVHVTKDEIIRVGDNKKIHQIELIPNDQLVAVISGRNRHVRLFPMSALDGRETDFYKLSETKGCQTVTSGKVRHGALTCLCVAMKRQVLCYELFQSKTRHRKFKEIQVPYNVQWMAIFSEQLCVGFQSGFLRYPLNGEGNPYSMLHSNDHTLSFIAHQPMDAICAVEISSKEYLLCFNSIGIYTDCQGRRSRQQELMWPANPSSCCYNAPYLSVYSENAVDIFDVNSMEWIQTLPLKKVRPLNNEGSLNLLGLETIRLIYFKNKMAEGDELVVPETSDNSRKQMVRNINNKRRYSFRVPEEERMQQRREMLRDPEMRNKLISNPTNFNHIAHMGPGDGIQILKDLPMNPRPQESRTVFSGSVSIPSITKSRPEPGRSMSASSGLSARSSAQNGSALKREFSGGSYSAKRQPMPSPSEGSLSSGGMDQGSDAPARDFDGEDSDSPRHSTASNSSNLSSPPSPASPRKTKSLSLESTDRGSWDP
# Chain of RAC-beta serine/threonine-protein kinase (Homo sapiens) (P31751 whole entry): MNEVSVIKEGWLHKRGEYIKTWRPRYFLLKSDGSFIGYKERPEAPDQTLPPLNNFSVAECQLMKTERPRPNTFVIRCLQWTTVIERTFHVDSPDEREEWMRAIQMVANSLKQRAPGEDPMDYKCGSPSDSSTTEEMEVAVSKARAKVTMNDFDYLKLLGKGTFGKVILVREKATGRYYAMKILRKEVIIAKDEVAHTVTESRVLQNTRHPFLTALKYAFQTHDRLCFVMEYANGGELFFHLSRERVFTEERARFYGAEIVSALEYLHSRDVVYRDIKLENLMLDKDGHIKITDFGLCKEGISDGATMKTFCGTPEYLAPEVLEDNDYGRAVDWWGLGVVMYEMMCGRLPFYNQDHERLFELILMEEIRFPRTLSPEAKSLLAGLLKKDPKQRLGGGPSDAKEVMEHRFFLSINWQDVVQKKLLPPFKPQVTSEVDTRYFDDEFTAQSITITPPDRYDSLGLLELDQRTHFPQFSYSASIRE
# Chain of Serine/threonine-protein kinase MRCK beta (Homo sapiens) (Q9Y5S2 whole entry): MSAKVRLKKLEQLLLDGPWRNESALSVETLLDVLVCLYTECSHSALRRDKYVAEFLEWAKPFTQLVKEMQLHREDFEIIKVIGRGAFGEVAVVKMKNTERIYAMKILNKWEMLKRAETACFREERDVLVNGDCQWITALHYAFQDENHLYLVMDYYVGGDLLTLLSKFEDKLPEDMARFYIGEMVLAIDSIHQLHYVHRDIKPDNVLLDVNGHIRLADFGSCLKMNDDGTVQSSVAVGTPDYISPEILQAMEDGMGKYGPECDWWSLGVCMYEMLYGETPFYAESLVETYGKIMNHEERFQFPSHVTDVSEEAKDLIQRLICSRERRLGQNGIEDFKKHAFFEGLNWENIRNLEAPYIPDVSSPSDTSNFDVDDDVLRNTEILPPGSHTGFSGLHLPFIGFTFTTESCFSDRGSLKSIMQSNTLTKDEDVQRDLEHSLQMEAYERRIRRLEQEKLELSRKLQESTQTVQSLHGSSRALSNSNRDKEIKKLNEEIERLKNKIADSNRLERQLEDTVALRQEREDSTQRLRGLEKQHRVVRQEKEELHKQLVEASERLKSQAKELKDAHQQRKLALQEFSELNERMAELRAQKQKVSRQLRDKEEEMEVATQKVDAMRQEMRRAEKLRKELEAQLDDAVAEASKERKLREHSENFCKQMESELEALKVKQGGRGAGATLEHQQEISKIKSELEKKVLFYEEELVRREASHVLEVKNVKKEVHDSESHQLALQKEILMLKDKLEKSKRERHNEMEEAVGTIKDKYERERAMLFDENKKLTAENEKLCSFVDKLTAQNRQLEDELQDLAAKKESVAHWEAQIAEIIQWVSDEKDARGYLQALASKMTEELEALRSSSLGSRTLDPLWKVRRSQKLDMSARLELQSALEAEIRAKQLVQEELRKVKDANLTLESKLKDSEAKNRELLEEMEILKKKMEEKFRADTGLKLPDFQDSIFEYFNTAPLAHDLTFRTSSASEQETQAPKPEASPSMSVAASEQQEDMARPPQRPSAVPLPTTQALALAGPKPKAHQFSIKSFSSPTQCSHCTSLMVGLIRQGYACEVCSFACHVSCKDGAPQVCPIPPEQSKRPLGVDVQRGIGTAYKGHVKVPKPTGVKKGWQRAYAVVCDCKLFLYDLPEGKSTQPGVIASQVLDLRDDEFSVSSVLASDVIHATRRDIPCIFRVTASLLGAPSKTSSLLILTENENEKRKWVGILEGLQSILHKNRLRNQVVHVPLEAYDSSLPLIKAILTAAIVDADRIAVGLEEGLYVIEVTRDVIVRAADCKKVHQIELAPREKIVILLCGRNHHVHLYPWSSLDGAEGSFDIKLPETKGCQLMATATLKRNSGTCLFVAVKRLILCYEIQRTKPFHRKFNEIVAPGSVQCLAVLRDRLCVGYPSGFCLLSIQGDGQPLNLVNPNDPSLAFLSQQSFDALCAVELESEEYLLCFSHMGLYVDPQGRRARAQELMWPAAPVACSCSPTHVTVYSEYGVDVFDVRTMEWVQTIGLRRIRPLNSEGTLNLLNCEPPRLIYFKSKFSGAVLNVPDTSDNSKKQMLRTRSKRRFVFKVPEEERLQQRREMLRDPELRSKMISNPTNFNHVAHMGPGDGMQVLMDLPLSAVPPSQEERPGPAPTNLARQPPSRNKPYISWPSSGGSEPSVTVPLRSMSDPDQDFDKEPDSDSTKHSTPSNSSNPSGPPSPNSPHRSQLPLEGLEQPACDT
# Chain of RAC-alpha serine/threonine-protein kinase (Homo sapiens) (P31749 whole entry): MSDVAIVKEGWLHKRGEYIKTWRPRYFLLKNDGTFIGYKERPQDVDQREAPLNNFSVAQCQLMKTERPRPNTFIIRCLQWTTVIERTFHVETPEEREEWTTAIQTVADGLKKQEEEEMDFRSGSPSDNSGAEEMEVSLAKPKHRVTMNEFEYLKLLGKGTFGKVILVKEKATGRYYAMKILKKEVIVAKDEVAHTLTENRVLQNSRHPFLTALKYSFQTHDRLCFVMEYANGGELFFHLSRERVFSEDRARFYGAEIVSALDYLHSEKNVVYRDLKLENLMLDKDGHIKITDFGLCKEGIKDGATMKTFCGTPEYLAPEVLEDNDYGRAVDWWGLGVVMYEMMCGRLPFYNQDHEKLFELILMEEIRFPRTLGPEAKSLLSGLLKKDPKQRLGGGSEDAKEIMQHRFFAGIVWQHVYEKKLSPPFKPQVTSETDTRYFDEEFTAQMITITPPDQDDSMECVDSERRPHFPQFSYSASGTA
# Chain of RAC-gamma serine/threonine-protein kinase (Homo sapiens) (Q9Y243 whole entry): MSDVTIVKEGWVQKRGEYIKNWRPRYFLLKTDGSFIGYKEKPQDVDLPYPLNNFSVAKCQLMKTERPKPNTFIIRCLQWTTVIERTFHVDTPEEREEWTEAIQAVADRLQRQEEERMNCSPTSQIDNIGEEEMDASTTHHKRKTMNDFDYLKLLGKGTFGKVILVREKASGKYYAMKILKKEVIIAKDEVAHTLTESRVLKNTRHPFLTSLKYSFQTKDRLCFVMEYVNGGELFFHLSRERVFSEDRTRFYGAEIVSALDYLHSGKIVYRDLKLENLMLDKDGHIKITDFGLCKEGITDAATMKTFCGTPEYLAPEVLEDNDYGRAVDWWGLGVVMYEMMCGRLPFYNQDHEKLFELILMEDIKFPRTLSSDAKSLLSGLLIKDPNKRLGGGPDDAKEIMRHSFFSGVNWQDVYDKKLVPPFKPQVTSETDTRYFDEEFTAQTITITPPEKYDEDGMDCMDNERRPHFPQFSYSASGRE
Structure (SMILES),inhibition [1],inhibition [2],inhibition [3],inhibition [4],inhibition [5],inhibition [6],inhibition [7],inhibition [8],inhibition [9],inhibition [10],inhibition [11],inhibition [12],inhibition [13],inhibition [14],inhibition [15],inhibition [16],inhibition [17],inhibition [18],inhibition [19],inhibition [20]
COc1ccc(COc2ccc(Cc3cnc(N)nc3N)cc2OC)cc1,0.82%,-0.15%,0.33%,-0.17%,0.61%,0.93%,-3%,-5.27%,11%,-7.03%,1.99%,-0.63%,3.11%,3.93%,8.75%,5.97%,1.99%,1.84%,1.54%,0.73%
CC1=C(C(=O)Nc2ccc3[nH]ncc3c2)C(c2ccc(F)cc2)NC(=O)N1 (stereo not given),-0.22%,0.8%,0.33%,1.45%,0.5%,2.79%,5.16%,7.3%,2.44%,6.49%,2.04%,12.4%,5.57%,29.9%,8.51%,34.2%,3.34%,16.7%,1.64%,13.8%
NCc1ccc(-c2nc(-c3ccc(Cl)c(O)c3)c(-c3ccncc3)[nH]2)cc1,0.06%,0.47%,-1.18%,-0.26%,-0.23%,0.68%,-0.28%,-0.98%,-2.26%,2.84%,0.67%,-0.06%,-1.19%,1.3%,0.16%,2.56%,-0.59%,2.82%,0.03%,0.71%
[O-][S+]1CCN(Cc2ccc(-c3ccc4ncnc(Nc5ccc(OCc6ccccc6)c(F)c5)c4c3)o2)CC1,0.83%,-0.19%,2.53%,0.9%,0.99%,1.21%,3.78%,-2.01%,1.86%,-0.58%,0.13%,-0.47%,-0.5%,0.8%,1.59%,1.41%,-0.07%,2.42%,0.52%,0.86%
O=C(Nc1n[nH]c2nc(-c3ccco3)c(Br)cc12)C1CC1,0.59%,0.53%,2.1%,2.15%,0.47%,1.46%,-0.71%,-0.55%,3.55%,4.09%,0.4%,-0.6%,1.27%,0.57%,3.55%,1.89%,0.7%,2.64%,1.19%,2.07%
COc1ccc(-c2coc3ncnc(N)c23)cc1,0.76%,0.76%,2.07%,1.94%,0.3%,2.05%,1.34%,1.56%,3.57%,9.28%,0.52%,-0.11%,1.16%,1.93%,9.6%,8.17%,1.64%,3.84%,1.77%,2.26%
O=C1Nc2ccc(C(=O)c3ccco3)cc2C1=Cc1cc(Cl)c(O)c(Cl)c1,0.57%,1.08%,1.49%,0.98%,1.75%,0.62%,29.7%,79.6%,30.6%,54.8%,-0.25%,1.33%,-0.3%,1.6%,2.41%,5.05%,0.41%,4.81%,0.47%,3.14%
Nc1nc(-c2ccc3c(c2)C(=Cc2cc(Br)c(O)c(Br)c2)C(=O)N3)cs1,-2.07%,-1.22%,-2.78%,-0.83%,-2.54%,-0.36%,0.91%,10.7%,-6.85%,22.8%,-0.3%,-1.5%,0.42%,0.83%,-1.16%,0.13%,-1.47%,-0.48%,-1.65%,1.12%
NS(=O)(=O)c1cccc(-c2ccc3c(NC(=O)C4CC4)n[nH]c3c2)c1,-2.14%,-1.44%,-4.21%,-1.31%,-1.31%,-2.99%,1.43%,2.82%,-7.07%,-0.65%,0.11%,-0.38%,0.03%,2.23%,-0.03%,1.96%,-0.84%,0.37%,-1.3%,0.07%
O=C1NC(=O)C(N2CCc3ccccc32)=C1c1ccc(Cl)cc1,1.09%,1.67%,1.7%,2.85%,2.52%,1.75%,0.71%,3.31%,2.29%,7.76%,0.19%,0.98%,0.69%,1.86%,9.94%,7.93%,1.73%,4.02%,1.81%,1.76%
CCn1c(-c2nonc2N)nc2c(N3CCCC3)nccc21,-2.09%,-2.19%,-3.12%,-0.45%,-0.61%,1.15%,0.48%,2.71%,-7.43%,0.27%,-0.27%,5.42%,-0.1%,2.55%,-0.19%,11.2%,-0.68%,3.67%,-0.49%,8.23%
Cc1ccc(NC(=O)c2ccnc(N3CCCC3)c2)cc1-c1ccc(C(=O)NCC2CC2)cc1,-2.27%,-3.57%,-1.45%,-1.55%,-3.88%,-2.23%,2.49%,0.85%,5.08%,10.4%,1.01%,-0.76%,1.8%,2.5%,2.8%,2.72%,3.43%,8.63%,1.53%,2.76%
COc1ccc(-c2ccncc2)cc1C(N)=O,0.88%,-0.34%,0.41%,2.06%,1.15%,2.9%,5.49%,5.53%,9.86%,2.23%,3.16%,6.38%,-0.49%,2.83%,9.33%,10.5%,2.85%,5.28%,1.79%,4.79%
Nc1nc(-c2ccccn2)c(-c2ccc3ncccc3n2)s1,0.97%,0.96%,1.1%,1.5%,1.6%,1.17%,5.73%,1.87%,1.26%,-0.58%,0.29%,-0.21%,-1.45%,0.91%,2.65%,4.51%,1.3%,3.24%,0.7%,1.17%
CS(=O)(=O)Nc1ccc(N/C=C2\C(=O)Nc3ccccc32)cc1,-2.28%,-2.1%,-3.92%,-2.28%,-3.25%,1.91%,-1.94%,0.5%,-1.39%,-5.45%,-2.44%,-0.5%,0.24%,-0.45%,-1.26%,-0.97%,-0.53%,7.44%,-0.58%,3.4%
Cn1cc(C=C2C(=O)Nc3cccnc32)c2ccccc21,0.73%,0.22%,1.08%,1.6%,1.15%,0.99%,-1.62%,6.18%,3.02%,10.6%,0.96%,0.55%,1.17%,0.99%,2.12%,3.29%,2.56%,10.1%,1.61%,3.78%
CCn1c(-c2nonc2N)nc2ccncc21,0.31%,0.51%,0.98%,1.01%,-0.4%,-0.73%,0.85%,-3.7%,0.19%,2.02%,1.72%,1.13%,0.86%,0.41%,1.63%,2.9%,0.33%,2.82%,1.28%,3.8%
COC(=O)Nc1nc2cc(Oc3ccc(NC(=O)Nc4cccc(C(=O)O)c4)cc3)ccc2[nH]1,-2.71%,-3.33%,-3.47%,-2.42%,-1.3%,-3.6%,2%,-0.77%,1.5%,-3.21%,1.42%,1.5%,-0.52%,-1.21%,-0.25%,1.28%,1.24%,2.84%,0.88%,0.91%
COc1ccccc1Nc1ncc(-c2ccccc2)o1,1.37%,1.71%,0.6%,2.82%,0.12%,3.9%,2.46%,3.95%,10.1%,2.31%,-5.48%,-2.78%,0.73%,0.66%,-3.3%,-5.77%,4.65%,2.42%,1.36%,2.44%
CCCN1CCC=C(c2ccc(Nc3nc(Nc4ccccc4C(N)=O)c4cc[nH]c4n3)c(C)c2)C1,0.97%,1.22%,1.3%,1.5%,-0.2%,5.51%,6.79%,31.4%,11.2%,20.5%,5.2%,9.75%,0.66%,4.44%,4.46%,6.4%,1.37%,5.28%,0.98%,6.39%
CS(=O)(=O)CCN(CC#N)Cc1ccc(-c2ccc3ncnc(Nc4ccc(OCc5cccc(F)c5)c(Cl)c4)c3c2)o1,-1.63%,-3.32%,-3.4%,-2.91%,-3.18%,-0.79%,0.99%,3.25%,6.9%,2.37%,-0.15%,-1.53%,-0.05%,-0.09%,0.54%,-1.33%,1.06%,1.76%,0.1%,0.27%
Nc1ncnc2occ(-c3ccc(NC(=O)Nc4cccc(C(F)(F)F)c4)cc3)c12,1.53%,0.96%,1.75%,2.15%,0.73%,2.7%,2.54%,0.47%,8.48%,4.95%,-3.03%,0.21%,0.84%,1.21%,6.35%,19.5%,3.31%,20.8%,21%,73.5%
CN(C)c1cc2c(Nc3ccc4nc(Cc5ccccc5)[nH]c4c3)ncnc2cn1,1.02%,0.52%,2.3%,2.71%,1.37%,3.27%,2.98%,6.85%,20.5%,22.6%,-0.16%,1.32%,0.33%,0.93%,4.14%,4.53%,1.93%,2.96%,2.15%,4.96%
CC1=C(C(=O)Nc2ccc3[nH]ncc3c2)C(c2ccc3ccccc3c2)CC(=O)N1 (stereo not given),0.52%,0.98%,0.74%,1.1%,1.23%,3.76%,2.91%,13.5%,2.64%,4.56%,3.1%,22.7%,5.85%,37.9%,10.7%,47.6%,6.16%,34.1%,2.41%,21.4%
Cc1nnc(-c2ccc(C)c(-c3ccc(C(=O)Nc4cccc(C#N)c4)cc3)c2)o1,0.44%,0.29%,0.76%,0.57%,1.16%,1.22%,2.81%,3.91%,2.5%,7.22%,0.21%,2.76%,-0.92%,-0.91%,1.21%,1.62%,0.19%,2.28%,1.45%,1.91%
COc1cc2ncn(-c3cc(O[C@H](C)c4ccccc4Cl)c(C(N)=O)s3)c2cc1OC,1.41%,2.07%,2.49%,2.19%,0.81%,1.74%,3.78%,15%,5.01%,10.8%,1.89%,5.55%,0.35%,1.02%,-1.18%,3.73%,4.32%,13.8%,1.42%,4.7%
CC(C)=Cc1cccc2c1/C(=N/Nc1ccc(S(N)(=O)=O)cc1)C(=O)N2,0.31%,0.65%,0.76%,0.93%,2.87%,0.49%,3.06%,8.62%,1.04%,-0.7%,1.91%,3.43%,-0.74%,0.5%,7.7%,11.4%,2.65%,15.9%,1.06%,5.23%
